Measurements reported in ChEMBL document CHEMBL3988442, “University of Dundee, Small-Polar-MMV Screening Library” (2021).
Among all 48,000 compounds or so, about 13,000 (27%) showed an effect of 50% or more. The list shows a part of the results.

system: Wolbachia pipientis; assay: Anti-Wolbachia Cell-Based Screen; assay type: functional; parameters: scale not given: in the data most compounds retested in dose-response had high values; settings: 5 µM

Compound	Percent Effect
CCN(CC)c1ncccc1CNC(=O)c1cc2nc(C)cc(C)n2n1	-11.51%
CC(C(=O)NCc1ccnc(N(C)C)c1)n1cncn1 (configuration not stated)	-16.73%
O=S(=O)(CC1CCCN1S(=O)(=O)C1CC1)c1ccccc1 (configuration not stated)	115.6%
CCC(Nc1nc(C(C)C)nc2c1cnn2C)c1ccncc1 (configuration not stated)	-4.681%
CC(C)N(Cc1cccnc1)C(=O)CNc1ccc(C#N)cc1	-12.71%
NC(=O)C(NCc1cccs1)c1ccccc1 (configuration not stated)	8.593%
Cc1cnc(C(=O)N2CCOCC2c2ccccc2)cn1 (configuration not stated)	87.18%
Cc1nn(C)c(C)c1NC(=O)CNc1ccc(F)c(C(F)(F)F)c1	-4.336%
CC(O)CN1CCC(CNCc2ccc(C#N)cc2)CC1 (configuration not stated)	2.816%
CCC(CO)N(Cc1ccccn1)C(=O)c1ncccc1C (configuration not stated)	-0.3576%
Cc1ccc(OCC2CCCN(Cc3ccc(CO)o3)C2)cc1 (configuration not stated)	-15.89%
Cc1ccc(CN2CCOC3(COCCN(C(C)C)C3)C2)o1.O=C(O)C(F)(F)F.O=C(O)C(F)(F)F (configuration not stated)	-26.11%
Cc1nn(CC(C)C)c(N(C)C)c1CNCc1cccc2c1OCO2	0.06204%
COc1c(C2CCCN2Cc2csc(C(C)C)n2)c(C)nn1C (configuration not stated)	4.743%
CC(C)NC(=O)[C@H]1C[C@@H]2[C@@H](C1)OCCN2Cc1nccs1.O=C(O)C(F)(F)F	0.8743%
O=C1C[C@H]2CC[C@@H](CN1)N2C(=O)CCCc1ccc(Cl)cc1	109.6%
Cc1nc(C)n(CC2CCCN(CCC(=O)N3CCOCC3)C2)n1 (configuration not stated)	132.9%
Cc1cccnc1CNc1ccc(C(=O)N2CCc3ccccc32)cn1	0%
O=C(O)C(F)(F)F.O=C(O)C(F)(F)F.O=C(O)C(F)(F)F.c1ccc(COC[C@H]2CC[C@H]3[C@H](CCN3Cc3cccnc3)O2)nc1	-5.696%
CCCc1nc(C(=O)N2C[C@H](CO)C[C@H](CN3CCOCC3)C2)cs1	-13.1%
CCN1CCOCC12CCN(C(=O)c1ccsc1)CC2.O=C(O)C(F)(F)F	-8.879%
CC(NC(=O)c1cccs1)C(=O)NS(=O)(=O)c1ccc(C#N)cc1 (configuration not stated)	8.47%
CCc1noc(CN(CC)C(=O)c2ccc3ncsc3c2)n1	-4.547%
CN(C)Cc1cc(=O)n2c(n1)CN(C(=O)c1ccc[nH]1)CCC2.O=C(O)C(F)(F)F	95.26%
Cc1cc(C)c2c(N3CCC(O)(Cn4ccnc4)CC3)ncnc2n1	6.34%
c1ccc(-c2cnn3cc(CN4CCC5(CCO5)CC4)cnc23)cc1	-14.3%

Compound	Percent Effect
CC(=O)c1ccc(N2CCN(C(=O)c3cnn4c3OCCC4)CC2)cc1	108.1%
COc1ccc(-c2ccccc2CN)c(OC)c1	-11.71%
O=C(c1ccoc1)N1CCCN(CC2CCOc3ccccc3C2)CC1 (configuration not stated)	-7.228%
CCC1CCCN(C(=O)Cc2csc(-c3ncccn3)n2)C1 (configuration not stated)	-10.41%
Cc1ccc(OCC(=O)NS(=O)(=O)c2cccnc2)cc1C	-7.985%
O=C(O)C(F)(F)F.O=C(c1ccccc1F)N1CCC2(CC1)CC(N1CCCC1)CO2 (configuration not stated)	116.8%
CC(c1cccs1)N(C)C(=O)c1cc(CN(C)Cc2ccccc2)on1 (configuration not stated)	-11.33%
CCc1nc(C)c([C@H]2CN(C)C[C@@H]2C(=O)Nc2ccccc2F)[nH]1	-8.421%
CCCc1cc(C(=O)Nc2nc(SC)ns2)n(C)n1	129.6%
Cc1cc(Nc2ccc(F)cn2)cc(C2CCN(Cc3ncc[nH]3)C2)n1 (configuration not stated)	87.11%
CC(C)OCCN(C)CC(c1cccs1)N1CCOCC1 (configuration not stated)	-0.1545%
CCOC1CCN(C(=O)NCCc2ccn(-c3ccccc3)n2)CC1	152.6%
COCCN1C(=O)[C@H]2CC[C@@H]1CN(c1ncccn1)C2	-42.86%
CSc1ccc(OC(C)C(=O)Nc2c(C)n[nH]c2C)cc1 (configuration not stated)	-3.157%
Cc1n[nH]c(=O)c2c(NC(=O)CN3CCC(O)CC3)oc(C)c12	10.48%
Cc1cn2c(n1)C(CNCc1ccc(C)s1)CCC2 (configuration not stated)	5.575%
CO[C@H]1C(=O)N(C)C2(CCNCC2)[C@@H]1C(=O)Nc1ccccc1	91.16%
CCN1CCN(C2CCN(Cc3ccc(Cl)s3)CC2)C1=O	-13.73%
CC(C#N)CNS(=O)(=O)c1ccc(F)c(Br)c1 (configuration not stated)	-7.227%
CN(C)CC1(O)CCN(C(=O)Cc2ccc3c(c2)CCC3)C1 (configuration not stated)	113.1%
CCn1ccnc1CNc1nccc(-c2c(C)nn(C)c2C)n1	-9.163%
COCC(=O)N1CCCC2(COCCN(CCN(C)C)C2)C1.O=C(O)C(F)(F)F.O=C(O)C(F)(F)F (configuration not stated)	-43.45%
CCc1cnc(C)nc1NC(CC)c1cnn(C)c1 (configuration not stated)	-1.737%
CC(C1CC1)N(CC(=O)NC(=O)NC1CC1)C1CC1 (configuration not stated)	-6.692%
CCOc1cc(CN(C)CCOC)ccc1OC(F)F	9.652%
Cn1cc(Cl)c(CN2CCCC(Cn3cc(CO)nn3)C2)n1 (configuration not stated)	-2.88%

Compound	Percent Effect
CC(CO)Nc1ccc(-c2nc(Cc3ccc(F)cc3)no2)cn1 (configuration not stated)	-69.59%
COCc1nc(N2CCC(CCO)CC2)c2cnn(C)c2n1	-4.999%
O=C(NCC(O)COc1cccc(F)c1)c1ccoc1 (configuration not stated)	11.74%
CC1CCCN1Cc1cccc(C(=O)Nc2ccc3[nH]c(=O)oc3c2)c1 (configuration not stated)	1.459%
CC(=O)N1CCCC(C(=O)NCCc2nc(Cc3ccccc3)no2)C1 (configuration not stated)	-1.107%
COCCc1noc(Cn2ccc3ccccc3c2=O)n1	-26.03%
CC[C@@]1(O)CCN(C(=O)c2ccsc2)C[C@H]1O	-12.48%
CCOc1ccc(Cl)c(C(=O)NC(C(N)=O)c2ccccc2)n1 (configuration not stated)	-8.916%
CCCc1nnsc1C(=O)N1CCN(CC(C)O)CC1.Cl (configuration not stated)	3.712%
Cl.O=C(NCC1CCC2(CCNCC2)CO1)c1cnccn1 (configuration not stated)	3.528%
CCNC(=O)NC(c1ccc(C)cc1)c1cccc(S(C)(=O)=O)c1 (configuration not stated)	96.65%
CN(c1ccncn1)C1CC2(CCN(C(=O)Cc3cccs3)C2)C1 (configuration not stated)	98.18%
CN(C)C(=O)N1CCc2c(CNc3ncccn3)cncc2C1	-13.49%
CN(CCOc1cccc(CN)c1)C1CCOCC1	3.585%
O=C(NCc1ccccc1F)N1CCCCC1C1OCCO1 (configuration not stated)	112.3%
COCC(=O)N1CCC2(CC1)CNc1ccc(F)cc12.O=C(O)C(F)(F)F	7.249%
COCCc1noc(CNC(C)(CO)C2CCCCC2)n1 (configuration not stated)	130.3%
CCCn1ccnc1CN1CCC(Oc2cccc(F)c2)(C(=O)O)CC1	-7.212%
O=C(NCCNC(=O)c1ccc(Br)cc1)c1ccc(O)cc1	3.17%
COc1cccc(CNC[C@@]2(COc3cccnc3)C[C@@H](O)[C@@H](O)C2)c1.Cl.Cl	-11.87%
Cn1nnc2c1CCN(C(=O)CC1CC1)C2COCCN1CCCC1 (configuration not stated)	-8.962%
CCC(SC)C(=O)N1CCC(n2ccnn2)CC1 (configuration not stated)	9.459%
Cn1cc(C2CCCN2C(=O)CCCc2nc3ccccc3[nH]2)cn1 (configuration not stated)	0.1259%
O=C(O)C(F)(F)F.O=C(c1cc(C2CC2)on1)N1C[C@@H]2COC[C@]2(COc2cccnc2)C1	101.2%
O=C(O)c1ccccc1-c1ccc(CN2CC(O)C2)cc1	128.6%
COC(=O)CCN1CCCC1c1cccc2c1OCCO2 (configuration not stated)	6.335%

Compound	Percent Effect
CC(C)CC(=O)N1CC(=O)c2sc(Nc3ccc(F)cc3F)nc2C1	102.3%
CN(C)C(=O)N[C@H]1CN(C2CCOCC2)[C@@H]2CCCO[C@H]12.O=C(O)C(F)(F)F	16.52%
CC(Oc1ccccc1C#N)C(=O)NC1CC1 (configuration not stated)	12.68%
CCN(CC)S(=O)(=O)c1ccc2c(c1)N(Cc1cccnc1)C(=O)CS2	103.1%
O=C1NCCO[C@H]2CN(C(=O)c3cccs3)CC[C@@H]12	-55.85%
O=C(O)C(F)(F)F.O=C(O)C(F)(F)F.O=c1ccc2c(n1Cc1ccncc1)CCN(Cc1ccoc1)CC2	96.18%
O=S(=O)(NCC1(O)CCOCC1)c1c(F)cccc1F	-2.026%
CCN1C(=O)C(C)(C)c2cc(NC(=O)c3ccco3)ccc21	-4.693%
CSCc1noc(CN2CCC3(CC2)CC(=O)N(CC=C(C)C)C3)n1	10.72%
CN1C(=O)CCCC12CCCN(C(=O)c1ccc3c(c1)OCO3)C2 (configuration not stated)	103.5%
O=C(COc1ccccc1C(F)(F)F)NCCNC(=O)c1ccccc1	-6.371%
O=C(c1ccccc1C(F)(F)F)N1C[C@@H](CN2CCOCC2)[C@@H](CO)C1	-0.09435%
NC(=O)CN1CCC(NC(=O)COc2ccc(Cl)c(Cl)c2)CC1	99.17%
CN(Cc1cnn(C)c1)S(=O)(=O)N1CCCCCC1	16.54%
O=C(O)C(F)(F)F.O=C1COC2(CCN(Cc3cccs3)CC2)CN1c1ccsc1	102.1%
Cc1[nH]ncc1CCCNC(=O)N1CCN2CCCCC2C1 (configuration not stated)	-2.363%
Cc1cc(C)c(C(=O)N2CCN(c3ncccc3C#N)CC2)c(=O)[nH]1	-2.204%
Cc1nn(C)cc1-c1ccnc(N2CCSCC2)n1	-11.35%
Cc1ccsc1C(=O)N1CCC(O)(CN2CCc3ccccc3C2)C1 (configuration not stated)	107.5%
NC(=O)CCNC(=O)Cc1cccc(I)c1	-0.109%
O=C(CCc1ccccc1)C1CCCN(Cc2cncn2C2CC2)C1 (configuration not stated)	-3.844%
Cc1nnc(CN2CCN(Cc3nccn3C)CC2)n1C	-10.76%
CC(O)CN1CCC(=O)N(Cc2ccccc2)Cc2ccccc21 (configuration not stated)	125.3%
Cc1ccc(-c2ncc(C(=O)NCCNC(=O)C(C)C)s2)c(C)c1	-1.458%
